Results filed as inconclusive are left out. Active and inactive are the calls of the source. How the source made its calls, unless noted: active means hit-call score of the fitted dose curve at least 0.9, where 1 is the maximum; inactive means score below 0.9.
Legend:
[1] = target: human RAR-related Orphan Receptor gamma (RORg), RORC (gene 6097) (UniProt P51449); assay: ATG_RORg_TRANS: Attagene TRANS-FACTORIAL HepG2 Assay for human RAR-related Orphan Receptor gamma (RORg) (AID 2283011; active means hit-call score of the fitted dose curve at least 0.9, where 1 is the maximum)
Chain of human RAR-related Orphan Receptor gamma (RORg), RORC (gene 6097) (P51449 whole entry, looked up, the tested form may be a part): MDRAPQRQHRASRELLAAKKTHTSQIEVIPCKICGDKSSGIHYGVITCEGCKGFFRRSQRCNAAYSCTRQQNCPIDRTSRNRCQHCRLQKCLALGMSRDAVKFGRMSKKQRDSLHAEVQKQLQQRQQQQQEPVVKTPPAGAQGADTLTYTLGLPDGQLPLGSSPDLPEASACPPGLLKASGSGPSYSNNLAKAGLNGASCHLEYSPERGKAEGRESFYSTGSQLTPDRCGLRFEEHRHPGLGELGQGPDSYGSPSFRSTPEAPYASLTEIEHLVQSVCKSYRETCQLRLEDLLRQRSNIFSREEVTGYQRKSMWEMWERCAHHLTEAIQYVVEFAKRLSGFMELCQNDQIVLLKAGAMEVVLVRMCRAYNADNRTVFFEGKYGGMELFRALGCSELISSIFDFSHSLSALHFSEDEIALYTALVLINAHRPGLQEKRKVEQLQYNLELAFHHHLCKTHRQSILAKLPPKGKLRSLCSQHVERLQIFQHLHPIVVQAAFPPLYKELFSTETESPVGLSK
Summary of the method: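 Readout: reporter transcript induction (RT-PCR, fluorescent primer extension, capillary electrophoresis) after 24 h compound exposure of transiently transfected HepG2 cells carrying a RORg-Gal4 chimera and GAL4-UAS reporters; DMSO served as baseline, with increasing signal fitted.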

[2] = target: human Retinoid X Receptor beta (RXRb), RXRB (gene 6257) (UniProt P28702); assay: ATG_RXRb_TRANS: Attagene TRANS-FACTORIAL HepG2 Assay for human Retinoid X Receptor beta (RXRb) (AID 2283013; active means hit-call score of the fitted dose curve at least 0.9, where 1 is the maximum)
Chain of human Retinoid X Receptor beta (RXRb), RXRB (gene 6257) (P28702 whole entry, looked up, the tested form may be a part): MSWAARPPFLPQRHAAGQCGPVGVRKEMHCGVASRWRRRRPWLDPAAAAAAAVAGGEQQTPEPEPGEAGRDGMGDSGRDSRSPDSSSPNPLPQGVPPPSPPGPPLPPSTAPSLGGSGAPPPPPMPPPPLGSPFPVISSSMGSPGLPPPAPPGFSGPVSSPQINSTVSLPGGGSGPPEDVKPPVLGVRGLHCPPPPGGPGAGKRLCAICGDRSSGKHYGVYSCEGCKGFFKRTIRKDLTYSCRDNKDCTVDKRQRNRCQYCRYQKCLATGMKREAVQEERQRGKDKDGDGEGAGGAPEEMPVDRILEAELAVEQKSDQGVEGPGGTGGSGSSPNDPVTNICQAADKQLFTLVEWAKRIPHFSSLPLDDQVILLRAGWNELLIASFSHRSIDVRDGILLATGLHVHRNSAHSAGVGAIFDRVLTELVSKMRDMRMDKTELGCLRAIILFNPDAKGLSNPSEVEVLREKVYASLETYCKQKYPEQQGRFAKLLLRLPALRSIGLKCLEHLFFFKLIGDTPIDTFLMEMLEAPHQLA
Summary of the method: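 After a 24 h incubation with test chemical, transfected HepG2 cells carrying NR-Gal4 fusions and GAL4-UAS reporter transcription units yield RNA whose reporter cDNA is FAM-labelled, HpaI-cut and sized by capillary electrophoresis; increases over DMSO are scored.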

[3] = target: human Thyroid Receptor alpha (THRa1), THRA (gene 7067) (UniProt P10827); assay: ATG_THRa1_TRANS: Attagene TRANS-FACTORIAL HepG2 Assay for human Thyroid Receptor alpha (THRa1) (AID 2283014; active means hit-call score of the fitted dose curve at least 0.9, where 1 is the maximum)
Chain of human Thyroid Receptor alpha (THRa1), THRA (gene 7067) (P10827 whole entry, looked up, the tested form may be a part): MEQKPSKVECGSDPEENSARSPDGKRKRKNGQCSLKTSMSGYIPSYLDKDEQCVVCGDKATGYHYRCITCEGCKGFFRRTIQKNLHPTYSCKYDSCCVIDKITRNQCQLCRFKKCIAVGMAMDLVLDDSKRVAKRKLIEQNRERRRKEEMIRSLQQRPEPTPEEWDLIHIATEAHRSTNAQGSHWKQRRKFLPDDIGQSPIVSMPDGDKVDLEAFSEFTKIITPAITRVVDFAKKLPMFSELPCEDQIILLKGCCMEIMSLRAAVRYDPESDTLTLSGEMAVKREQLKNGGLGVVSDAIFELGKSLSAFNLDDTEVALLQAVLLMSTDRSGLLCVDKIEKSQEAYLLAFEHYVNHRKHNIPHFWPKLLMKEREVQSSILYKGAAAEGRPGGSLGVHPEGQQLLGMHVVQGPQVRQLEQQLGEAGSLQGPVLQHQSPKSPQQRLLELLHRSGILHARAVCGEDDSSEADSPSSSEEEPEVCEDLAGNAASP
Summary of the method: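 HepG2 cells transiently transfected with multiplexed GAL4-UAS reporter units for exogenous chimeric THRa1-Gal4; reporter mRNA measured 24 h after dosing by RT-PCR, 6-FAM labelling, HpaI digestion and capillary electrophoresis. Gain-of-signal fitted versus DMSO baseline.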

[4] = read-out: E-selectin (Homo sapiens) (UniProt P16581); assay: BSK_3C_Eselectin: BioMAP Diversity Plus: 3C Assay for Eselectin Biomarker Activity (AID 2283015); settings: primary human endothelial cells (HUVEC); actives raise or lower the signal;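 further: cell surface E-selectin protein quantified by ELISA 24 h after dosing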
Summary of the method: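 Primary human umbilical vein endothelial cells (3C system) were dosed with chemical and cell-surface E-selectin measured by ELISA 24 h later. Bidirectional curve fitting used DMSO as negative control and baseline.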

[5] = read-out: Interleukin-1 alpha (IL1a), IL1A (gene 3552); assay: BSK_BE3C_IL1a: BioMAP Diversity Plus: BE3C Assay for Interleukin-1 alpha (IL1a) Biomarker Activity (AID 2283016); settings: primary human bronchial epithelial cells; actives raise or lower the signal
Summary of the method: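 Measured in human lung primary bronchial epithelial cells: IL-1a by ELISA at 24 h after dosing, with bidirectional fitting against DMSO.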

[6] = read-out: Monocyte Chemoattractant Protein-1 (MCP1), CCL2 (gene 6347); assay: BSK_3C_MCP1: BioMAP Diversity Plus: 3C Assay for Monocyte Chemoattractant Protein-1 (MCP1) Biomarker Activity (AID 2283017); settings: primary human endothelial cells (HUVEC); actives raise or lower the signal
Summary of the method: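 Primary human umbilical vein endothelial cells (3C system) were exposed to test chemical for 24 h, after which MCP-1 was quantified by ELISA. Activity was fitted bidirectionally against DMSO as negative control and baseline.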

[7] = read-out: Monocyte Chemoattractant Protein-1 (MCP1), CCL2 (gene 6347); assay: BSK_4H_MCP1: BioMAP Diversity Plus: 4H Assay for Monocyte Chemoattractant Protein-1 (MCP1) Biomarker Activity (AID 2283018); settings: primary human endothelial cells (HUVEC); actives raise or lower the signal
Summary of the method: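 Primary human umbilical vein endothelium is exposed to chemical for 24 h before MCP-1 is assayed by ELISA. Concentration-response fitted bidirectionally relative to DMSO.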

[8] = read-out: Human Leukocyte Antigen - DR isotype (HLADR), HLA-DRA (gene 3122); assay: BSK_3C_HLADR: BioMAP Diversity Plus: 3C Assay for Human Leukocyte Antigen - DR isotype (HLADR) Biomarker Activity (AID 2283019); settings: primary human endothelial cells (HUVEC); actives raise or lower the signal
Summary of the method: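 Primary human umbilical vein endothelial cells (3C system) were dosed with compound and cell-surface HLA-DR was quantified by ELISA at 24 h. Activity was fitted bidirectionally against DMSO as negative control and baseline.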

[9] = read-out: Interleukin-8 (IL8), CXCL8 (gene 3576); assay: BSK_3C_IL8: BioMAP Diversity Plus: 3C Assay for Interleukin-8 (IL8) Biomarker Activity (AID 2283020); settings: primary human endothelial cells (HUVEC); actives raise or lower the signal
Summary of the method: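 Using DMSO-treated wells as the baseline, bidirectional curve fitting was applied to ELISA-measured IL-8 from human umbilical vein endothelial cultures sampled 24 h after compound addition.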

[10] = read-out: Monokine induced gamma interferon (MIG), CXCL9 (gene 4283); assay: BSK_3C_MIG: BioMAP Diversity Plus: 3C Assay for Monokine induced gamma interferon (MIG) Biomarker Activity (AID 2283021); settings: primary human endothelial cells (HUVEC); actives raise or lower the signal
Summary of the method: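 ELISA-measured MIG in dosed HUVEC 3C cultures at 24 h, analysed by bidirectional fitting with DMSO defining baseline activity.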

[11] = target: human Vitamin D Receptor (VDR), VDR (gene 7421) (UniProt P11473); assay: ATG_VDR_TRANS: Attagene TRANS-FACTORIAL HepG2 Assay for human Vitamin D Receptor (VDR) (AID 2283022; active means hit-call score of the fitted dose curve at least 0.9, where 1 is the maximum)
Chain of human Vitamin D Receptor (VDR), VDR (gene 7421) (P11473 whole entry, looked up, the tested form may be a part): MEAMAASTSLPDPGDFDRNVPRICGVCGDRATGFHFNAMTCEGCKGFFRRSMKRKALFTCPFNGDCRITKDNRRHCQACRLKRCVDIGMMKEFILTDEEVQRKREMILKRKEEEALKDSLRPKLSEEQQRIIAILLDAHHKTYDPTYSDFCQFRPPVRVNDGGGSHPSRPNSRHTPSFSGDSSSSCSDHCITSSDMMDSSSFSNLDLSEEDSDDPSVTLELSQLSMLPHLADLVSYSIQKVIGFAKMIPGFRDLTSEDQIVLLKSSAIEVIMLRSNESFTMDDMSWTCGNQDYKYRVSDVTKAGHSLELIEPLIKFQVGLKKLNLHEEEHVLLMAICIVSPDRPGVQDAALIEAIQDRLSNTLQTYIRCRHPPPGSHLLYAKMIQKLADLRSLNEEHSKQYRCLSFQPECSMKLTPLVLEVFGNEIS
Summary of the method: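 HepG2 cells were transiently transfected with multiple GAL4-UAS reporter units, so signal reflects exogenous chimeric receptor-Gal4 activity. After 24 h compound exposure, reporter mRNA was measured by RT-PCR, fluorescent labelling and capillary electrophoresis, fitted for gain of signal versus DMSO.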

[12] = BSK_3C_SRB: Viability Assessment in the BioMAP Diversity Plus: 3C Assay (AID 2283023); settings: primary human endothelial cells (HUVEC);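 further: fitted both ways against DMSO so a hit may be signal rise or drop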
Summary of the method: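 Primary human umbilical vein endothelial cells in the 3C system were read 24 h after compound dosing. Total protein was stained with 0.1% sulforhodamine B after 10% TCA fixation and read at 560 nm, with bidirectional fitting against DMSO as baseline.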

[13] = read-out: Matrix Metallopeptidase 1 (MMP1), MMP1 (gene 4312); assay: BSK_BE3C_MMP1: BioMAP Diversity Plus: BE3C Assay for Matrix Metallopeptidase 1 (MMP1) Biomarker Activity (AID 2283024); settings: primary human bronchial epithelial cells; actives raise or lower the signal
Summary of the method: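 In this multiplexed primary-cell system, human bronchial epithelium received chemicals for 24 h before an ELISA for MMP1. Values reflect bidirectional fits normalised to the DMSO baseline.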

[14] = BSK_3C_Vis: BioMAP Diversity Plus: 3C Assay for Morphology Visualization (AID 2283025); settings: primary human endothelial cells (HUVEC);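 further: fitted both ways so gain or loss versus DMSO counts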;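 on AC50: light microscopy image of cell morphology used as background control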
Summary of the method: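 Light-microscopy morphology readout, 24 h exposure, human primary umbilical vein endothelium; analysed relative to DMSO with bidirectional fitting.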

[15] = read-out: Pselectin, SELP (gene 6403); assay: BSK_4H_Pselectin: BioMAP Diversity Plus: 4H Assay for Pselectin Biomarker Activity (AID 2283026); settings: primary human endothelial cells (HUVEC); actives raise or lower the signal
Summary of the method: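 Bidirectional fits against DMSO gave the endpoint. Cells: primary human umbilical vein endothelium, chemical-treated for 24 h before ELISA detection of P-selectin.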

[16] = BSK_4H_SRB: Viability Assessment in the BioMAP Diversity Plus: 4H Assay (AID 2283027); settings: primary human endothelial cells (HUVEC);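 further: cells exposed to compound for 24 h before staining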
Summary of the method: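 Cytotoxicity readout: sulforhodamine B (0.1%) staining of total protein after 10% TCA fixation, measured at 560 nm in human umbilical vein endothelium at 24 h. DMSO set the baseline; fitting was bidirectional.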

[17] = read-out: Thrombomodulin, THBD (gene 7056); assay: BSK_3C_Thrombomodulin: BioMAP Diversity Plus: 3C Assay for Thrombomodulin Biomarker Activity (AID 2283029); settings: primary human endothelial cells (HUVEC); actives raise or lower the signal
Summary of the method: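 In a multiplexed primary-cell system, human umbilical vein endothelium received chemical and was assayed 24 h later for thrombomodulin by ELISA. Parallel cultures were SRB-stained (0.1% SRB after 10% TCA fixation, read at 560 nm) to flag cytotoxicity.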

[18] = BSK_BE3C_SRB: Viability Assessment in the BioMAP Diversity Plus: BE3C Assay (AID 2283028); settings: primary human bronchial epithelial cells
Summary of the method: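 Human primary bronchial epithelial cells were exposed to test chemicals for 24 h. Total protein in parallel cultures was then measured by staining with 0.1% sulforhodamine B after 10% TCA fixation, with absorbance read at 560 nm. Activity was fitted bidirectionally against DMSO.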

[19] = target: Retinoic acid receptor RXR-alpha (Homo sapiens) (UniProt P19793); assay: ATG_RXRa_TRANS: Attagene TRANS-FACTORIAL HepG2 Assay for human Retinoid X Receptor alpha (RXRa) (AID 2283012; active means hit-call score of the fitted dose curve at least 0.9, where 1 is the maximum)
Chain of Retinoic acid receptor RXR-alpha (Homo sapiens) (P19793 whole entry, looked up, the tested form may be a part): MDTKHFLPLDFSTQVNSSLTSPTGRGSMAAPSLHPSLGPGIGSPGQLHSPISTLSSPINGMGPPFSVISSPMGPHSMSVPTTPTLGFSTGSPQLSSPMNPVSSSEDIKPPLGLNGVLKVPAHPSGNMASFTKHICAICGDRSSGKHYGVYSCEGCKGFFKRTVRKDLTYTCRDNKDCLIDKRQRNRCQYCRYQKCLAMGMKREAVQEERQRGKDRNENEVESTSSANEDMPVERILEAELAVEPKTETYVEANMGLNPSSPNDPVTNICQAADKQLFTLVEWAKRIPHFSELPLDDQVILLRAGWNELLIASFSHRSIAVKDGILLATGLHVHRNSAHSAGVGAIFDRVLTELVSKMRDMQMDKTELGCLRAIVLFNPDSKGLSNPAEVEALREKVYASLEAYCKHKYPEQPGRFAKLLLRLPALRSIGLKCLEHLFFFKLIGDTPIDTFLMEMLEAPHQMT
Summary of the method: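 Chimeric NR-GAL4 trans-activation in HepG2, 24 h treatment; reporter transcripts quantified by fluorescence on capillary electrophoresis, analysed for upward change from DMSO.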

Measured: AC50

Chain of E-selectin (Homo sapiens) (P16581 whole entry, looked up): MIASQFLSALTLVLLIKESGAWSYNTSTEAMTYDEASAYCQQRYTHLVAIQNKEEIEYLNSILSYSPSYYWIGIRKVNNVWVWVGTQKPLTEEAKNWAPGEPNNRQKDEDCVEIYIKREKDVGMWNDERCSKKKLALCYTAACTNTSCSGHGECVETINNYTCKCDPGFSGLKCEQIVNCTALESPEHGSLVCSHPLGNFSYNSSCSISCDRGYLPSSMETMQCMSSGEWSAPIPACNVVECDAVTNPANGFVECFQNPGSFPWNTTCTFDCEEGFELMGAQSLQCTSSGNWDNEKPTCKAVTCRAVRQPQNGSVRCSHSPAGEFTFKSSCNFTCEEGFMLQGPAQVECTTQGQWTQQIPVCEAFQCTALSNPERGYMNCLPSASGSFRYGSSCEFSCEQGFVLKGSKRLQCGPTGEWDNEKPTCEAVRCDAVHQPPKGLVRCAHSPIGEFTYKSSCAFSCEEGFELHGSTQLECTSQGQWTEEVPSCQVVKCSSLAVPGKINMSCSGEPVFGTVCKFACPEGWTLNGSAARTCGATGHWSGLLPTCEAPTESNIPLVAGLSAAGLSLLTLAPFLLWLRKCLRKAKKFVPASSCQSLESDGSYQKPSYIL

CCCCOCCOCCOC(=O)CCCCC(=O)OCCOCCOCCCC
not listed: [18] | [19]
inactive: all other assays above

FC1CC(F)(F)C(F)(F)C1(F)F (stereo not drawn)
not listed: [2] | [11] | [14] | [17] | [19]
inactive: all other assays above

FC(F)(F)C(F)(F)C(F)(F)CI
not listed: [4] | [6] | [14] | [17] | [19]
inactive: all other assays above

CC(=O)Nc1ccc(N=Nc2cc(C)ccc2O)cc1
active: [3] 47.6 µM | [8] 14.5 µM | [13] 24.7 µM | [14] 39.6 µM | [15] 15.2 µM | [17] 7.5 µM
not listed: [4] | [6] | [19]
inactive: all other assays above

Oc1ccc(Nc2ccccc2)cc1
active: [5] 13.4 µM | [7] 9.6 µM | [8] 20 µM | [9] 0.0694 µM
not listed: [1] | [4]
inactive: all other assays above

CCc1c(Br)c(Br)c(Br)c(Br)c1Br
active: [2] 5.94 µM
not listed: [1] | [4] | [17] | [18]
inactive: all other assays above

From PubChem BioAssay (EPA / NIEHS)
